# Results as given in ChEMBL document CHEMBL4513146, “CO-ADD screening of Karazin Kharkiv National University (Ukraine) compounds”.
# Results with a measured potency or affinity are listed apart.
# System: Staphylococcus aureus
# Conditions: Concentration 32 ug.mL-1;; ASSAY_TEST Inhibition of Bacterial Growth; detection method Absorption (OD600); MEDIA CAMHB; plate type 384well; NBS; CORNING #3640; time 18 hr
row,SMILES,Inhibition
1,O=S(=O)(c1ccc2nncn2c1)N(Cc1cc(F)cc(F)c1)c1ccc(F)c(F)c1,8.61%
2,CSc1ccc(CNC(=O)Cn2nc3c(N4CC(C)CC(C)C4)nccn3c2=O)cc1 (centres undefined),11.21%
3,Cc1nnc2c(S(=O)(=O)N(Cc3cccc(F)c3)c3cccc(F)c3)cccn12,18.57%
4,CC(C)c1ccc(N(Cc2ccccc2F)S(=O)(=O)c2cccn3cnnc23)cc1,2.39%
5,COC(=O)c1ccccc1NC(=O)Cn1nc2c(Oc3ccccc3)nccn2c1=O,8.3%
6,COc1cccc(CNC(=O)CSc2nnc3c4cc(-c5cc(C)ccc5C)nn4ccn23)c1OC,5.75%
7,Cc1ccc(C)c(CN(c2cccc(Cl)c2)S(=O)(=O)c2cccn3c(C)nnc23)c1,11.55%
8,CN(Cc1ccccc1)C(=O)CSc1nnc2c3cc(-c4ccccc4)nn3ccn12,11.08%
9,O=c1c2sccc2n2c(=O)n(Cc3ccccc3Cl)nc2n1Cc1cccs1,-1.31%
10,CCc1ccc(N(Cc2ccc(C)cc2)S(=O)(=O)c2cccn3c(CC)nnc23)cc1,5.86%
11,CCc1ccc(N(Cc2ccccc2)S(=O)(=O)c2cccn3c(C)nnc23)cc1,11.03%
12,CC(C)c1nnc2c(SCC(=O)Nc3ccc(Br)cc3)nc3ccccc3n12,1.25%
13,O=C(CSc1nnc2c(=O)n(-c3ccccc3)ccn12)Nc1ccc2c(c1)OCO2,8.51%
14,COc1ccc(CN(c2ccc(OC)cc2)S(=O)(=O)c2ccc3nnc(C)n3c2)cc1,4.23%
15,O=C(CSc1nnc2c(=O)n(-c3ccccc3)ccn12)Nc1ccc(Br)cc1,5.51%
16,CC(C)Cn1c(=O)c2sccc2n2c(=O)n(CC(=O)N(C)c3ccccc3)nc12,4.88%
17,O=c1c2sccc2n2c(SCc3cccc(C(F)(F)F)c3)nnc2n1Cc1cccs1,3.6%
18,CC(C)c1nnc2c(=O)n(CC(=O)Nc3ccc(C#N)cc3)c3ccccc3n12,-0.41%
19,Cc1ccc(NC(=O)CSc2nc3ccccc3n3c(C(C)C)nnc23)cc1Cl,-8.33%
20,CSc1ccc(CNC(=O)Cn2nc3c(Oc4cccc(C)c4C)nccn3c2=O)cc1,11.62%
21,COC(=O)c1ccc(NC(=O)Cn2nc3c4sc(N5CCCC5)nc4ncn3c2=O)cc1,-12.82%
22,Cc1ccc(-c2ccc3nn(Cc4nc(-c5ccc(OC(F)(F)F)cc5)no4)c(=O)n3n2)cc1,8.38%
23,Cn1c(=O)c2ccc(C(=O)NC3CCCCC3)cc2n2c(=O)n(Cc3cccc(C(F)(F)F)c3)nc12,12.74%
24,Cc1cc(C)cc(NC(=O)Cn2nc3n(C)c(=O)c4c(c(-c5ccccc5)cn4C)n3c2=O)c1,7.23%
